# Measurements as given in PubChem BioAssay (NCI).
# This is part of a sample that, as a whole, favours compounds with a hit. Of some 83,000 tested, about 20% had one in any assay.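 Method: cells in 96-well plates; compound added at one concentration; 48 h incubation; percent growth measured; values under 10 scored active.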 A number with no mark means an inactive call. Calls of active or inactive are those of the source.
# System: SNB-75 CNS
# Assay: NCI-60 one-dose screen, 48 h (100 = growth as untreated, 0 = no growth, -100 = all killed)
# Details: 10 µM unless noted
row,Compound,growth
1,O=C(/C=C/c1ccc(Oc2ccc(Br)cc2)cc1)c1ccc(Br)cc1,90.7%
2,CO[C@H](C(=O)[C@@H](O)[C@@H](C)O)[C@@H]1Cc2cc3cc(O[C@H]4C[C@@H](O[C@H]5C[C@@H](O)[C@H](O)C(C)O5)[C@H](O)C(C)(O)O4)cc(O)c3c(O)c2C(=O)[C@H]1O[C@H]1C[C@@H](O[C@H]2C[C@@H](O[C@H]3C[C@@H](OC)[C@H](O)C(C)O3)[C@@H](O)C(C)O2)[C@H](O)C(C)O1 (stereo partly specified),24.5%
3,FC(F)(F)Oc1cccc(-c2cnc3ccc(-c4ccncc4)nn23)c1,41.6%
4,O=S(=O)(Nc1cc(Sc2cccc3cccnc23)c(O)c2ccccc12)c1ccccc1,65.9%
5,Cc1ccc(-c2nc(SCc3nc4cc(Cl)c(Cl)cc4[nH]3)[nH]c(=O)c2C#N)cc1,87.2%
6,CN(C)S(=O)(=O)Oc1ccc(-c2sc3cc(OS(=O)(=O)N(C)C)ccc3c2C(=O)c2ccc(OCCN3CCCCC3)cc2)cc1,61.5%
7,COc1ccc(C2=NN(C(C)=O)C(c3cn(-c4ccccc4)nc3-c3ccc(Cl)cc3)C2)cc1 (stereo unspecified),-4.48% (active)
8,O=C(CSc1nnc(-c2cc(-c3ccccc3)nc3ccccc23)n1-c1ccccc1)Nc1ccc(C(=O)/C=C/c2ccc(Cl)cc2)cc1,97.3%
9,CCOC(=O)C(=Cc1ccc(-c2ccccc2)cc1)C(=O)OCC,38%
10,Cc1ccc(S(=O)(=O)N2CCC(=O)c3ccccc32)cc1,42.8%
11,COc1ccccc1N(C(C)=O)C1=C(Cl)C(=O)c2ccccc2C1=O,24.8%
